Screens deposited in PubChem BioAssay by National Center for Advancing Translational Sciences (NCATS).
HPGD block – inhibitors of human 15-hydroxyprostaglandin dehydrogenase (HPGD) | purified HPGD, NADH fluorescence kinetic, PGE2 substrate | Potency, µM, inactives show at the top dose activity change, negative = inhibition, actives largely listed as inhibitors | 150,000 tested, 4.3% active; further: potency means the concentration at half of the fitted maximal effect
Target sequence (P15428 whole entry, looked up): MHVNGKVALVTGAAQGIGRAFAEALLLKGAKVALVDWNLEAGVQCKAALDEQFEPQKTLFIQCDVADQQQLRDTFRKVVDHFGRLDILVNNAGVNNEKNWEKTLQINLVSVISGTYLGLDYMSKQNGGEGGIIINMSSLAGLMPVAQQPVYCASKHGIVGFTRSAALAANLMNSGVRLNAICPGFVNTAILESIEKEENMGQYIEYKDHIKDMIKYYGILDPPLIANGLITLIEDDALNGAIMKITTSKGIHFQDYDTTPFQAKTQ
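NADH formation kinetics: reaction with 30 uM PGE2 and 1 mM NAD+ (final), 20 nM enzyme, Tris-HCl pH 8 with Tween 20, after 15 min compound preincubation at room temperature. Fluorescence change, last versus first of five reads.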
ALDH1A1 block – blocks purified human ALDH1A1 activity. Potency, µM (titrated, usually from 75.3 µM), for inactives: top-dose activity, negative = inhibition, most hits filed as inhibitors. 220,000 tested, 7.3% active. P00352. Purified ALDH1A1, NADH fluorescence, propionaldehyde substrate. AID 1030;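 further: potency means the concentration at half of the fitted maximal effect; plate controls were no enzyme wells and a reference inhibitor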
IMPase inh – cell-permeable inhibitors of inositol monophosphatase (IMPase) | AID 901 | CHO-M1 cells, IP1 accumulation, HTRF TR-FRET ratio | inhibition (IP1 accumulation), % at 46.1 µM | P97697 | 120,000 tested, under 10 active; active means well fitted curve in the direction sought with a large enough effect in the signal ratio, not every such curve was filed as active; inconclusive means small, poorly fitted or top-dose-only effect, or a change in a side signal; inactive means no such curve, though single readings can be large or run the other way; the % refers to the signal ratio;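 further: cells stimulated with carbachol in lithium chloride buffer; plate controls were DMSO basal wells for no effect and reference inhibitor wells for full effect; higher means more IMPase inhibition seen as more IP1 and lower FRET ratio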
Target sequence (P97697 whole entry, looked up): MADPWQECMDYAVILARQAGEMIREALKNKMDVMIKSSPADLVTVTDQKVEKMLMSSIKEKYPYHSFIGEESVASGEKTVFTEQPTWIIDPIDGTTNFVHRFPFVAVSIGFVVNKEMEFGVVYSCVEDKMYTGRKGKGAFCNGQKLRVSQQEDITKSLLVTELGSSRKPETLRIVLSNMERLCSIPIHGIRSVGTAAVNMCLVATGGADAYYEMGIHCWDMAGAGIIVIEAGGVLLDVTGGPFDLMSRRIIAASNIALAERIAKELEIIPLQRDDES
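The IP-One HTRF competitive assay in carbachol-stimulated CHO-M1 cells quantifies cellular IP1. Compounds spanned up to 46 uM final, and activity is expressed as AC50 from concentration-response fits of the ratio and donor data.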
Numbers without * were called inactive; [ ] = another dose, or the depositor's remark. Shown are actives, neighbours in structure and some others; about 9% of the full set was active somewhere. Unless noted, the call rests on the fitted dose curve; in most records, active means well fitted inhibition curve with a large enough effect (not every such curve was filed as active); inconclusive means small, poorly fitted or top-dose-only effect, or another doubt; inactive means no such curve, though single readings can be large or run the other way. Unless noted, on the % scale 0 is the no-effect control and ±100 the full control effect.

Screening CCCS(=O)(=O)N1CCN(Cc2ccccc2C(F)(F)F)CC1 returned HPGD block -7%, ALDH1A1 block inconclusive and IMPase inh 3.
Screening COc1ccccc1N1CCN(C(=O)COc2ccc(C)cc2Br)CC1 returned HPGD block -7%, ALDH1A1 block inconclusive and IMPase inh inconclusive.
Cc1cc(-c2nnc(CCC(=O)N3CCN(Cc4cccc(F)c4)CC3)o2)c(C)o1 was read as ALDH1A1 block 28µM*.
`COC(=O)N1C2CC3(C)CC(=O)CC1(C)C3c1ccccc12` (stereo not drawn) gave HPGD block -4% and ALDH1A1 block 10%[13.5 µM].
Cc1ccc(S(=O)(=O)N2CCOCC2)cc1C(=O)c1nccn1C was read as ALDH1A1 block 19µM*.
Screening CC1(C)Cc2ccccc2C(/C(C#N)=N/O)=N1 returned ALDH1A1 block 7%.
Screening CC(C)C(=O)NC(=S)Nc1ccccn1 returned ALDH1A1 block inconclusive and IMPase inh 4.
`O=C1CC(c2ccc(F)cc2)Cc2nc(N3CCOCC3)ncc21` (stereo not drawn) gave HPGD block -21%, ALDH1A1 block 28µM* and IMPase inh 8.
Screening CCCNC(=O)N1CCN(S(C)(=O)=O)CC1 returned ALDH1A1 block 4%.
`Cc1ccc(C)c(N2CCN(C(c3ccc(F)cc3)c3nnc(-c4ccccc4)o3)CC2)c1` (stereo not drawn) gave IMPase inh 4.
Screening O=C(NC1CCCC1)c1ccc(S(=O)(=O)N2CCCC2)cc1 returned HPGD block -2%, ALDH1A1 block inconclusive and IMPase inh 5.
O=C(c1ccc(S(=O)(=O)c2ccccc2Cl)c([N+](=O)[O-])c1)N1CCCCCC1 was read as HPGD block 25µM*, ALDH1A1 block inconclusive and IMPase inh 10.
Cc1c(NC(=O)CN2C(=O)NC3(CCCC3)C2=O)c(=O)n(-c2ccccc2)n1C was read as ALDH1A1 block 8%.
Screening COc1ccc2c(c1)c(=O)cc(-c1ccccc1)n2C returned HPGD block inconclusive, ALDH1A1 block inconclusive and IMPase inh 9.
For O=C(Nc1ccc(F)c([N+](=O)[O-])c1)C(=O)c1c(O)[nH]c2ccccc12 the results were ALDH1A1 block 13µM*.
COC(=O)[C@@H](NC(=O)O[C@@H]1C(=O)c2ccc(OC)cc2O[C@H]1c1cccc(C(F)(F)F)c1)C(C)C was read as HPGD block -10% and ALDH1A1 block -6%.
`O=C(C[n+]1ccc(/C=N/O)cc1)NC1CCCCC1` gave ALDH1A1 block 10%.
Screening Cc1ccc2[nH]c(=O)c(CN(CCCO)S(=O)(=O)c3c(C)ccc4nsnc34)cc2c1 returned HPGD block -9%, ALDH1A1 block 13µM* and IMPase inh 2.
O=C(Nc1ccc(F)c(Cl)c1)c1ccc2c(=O)n3c(nc2c1)CCCCC3 was read as ALDH1A1 block 25µM* and IMPase inh 10.
O=C(CC1Nc2c3ccccc3nc(=S)n2C1=O)NC1CCCCC1 (stereo not drawn) was read as ALDH1A1 block -3%.
`CC(Sc1nncn1-c1ccccc1)C(=O)Nc1cccc([N+](=O)[O-])c1` (stereo not drawn) gave HPGD block -13% and ALDH1A1 block inconclusive.
`CCN(CC)C(=O)c1cc(C(C)(C)C)c(O)c(C(C)(C)C)c1` gave HPGD block -8% and ALDH1A1 block 1%.
`Cc1cccc(Sc2ccc([N+](=O)[O-])cn2)c1` gave HPGD block -7% and ALDH1A1 block -6%.
`O=C(O)c1cc(Br)ccc1NN=C1CCCCC1` gave HPGD block 25µM* and ALDH1A1 block inconclusive.
`CCOc1ccc(NC(C(=O)Nc2cccc(C(C)=O)c2)c2ccccc2)cc1` (stereo not drawn) gave HPGD block -5%, ALDH1A1 block -3% and IMPase inh 8.
CC(=O)OCC(=O)[C@@]12OC3(CCCC3)OC1CC1C3CCC4=CC(=O)C=C[C@@]4(C)[C@]3(F)C(O)C[C@]12C (stereo partly drawn) was read as HPGD block -7% and ALDH1A1 block -3%.
Screening COc1ccc(OC)c(C2C(C#N)=C(N)Oc3cc(C)[nH]c(=O)c32)c1 (stereo not drawn) returned HPGD block -13%, ALDH1A1 block -1% and IMPase inh 3.
CC(C)c1ccc(O)c(O)c(=O)c1 (tested in a mixture with another compound) was read as HPGD block -8% and ALDH1A1 block -5%[13.5 µM].
`Cc1ccc(OC(=O)c2sc3ncn(C)c(=O)c3c2C)cc1` gave ALDH1A1 block -12%.
`Cc1c(Cl)c(S(N)(=O)=O)cc(S(N)(=O)=O)c1NC(=O)c1ccc(Cl)cc1` gave HPGD block -8% and ALDH1A1 block 10%[13.5 µM].
`Cc1cc(C)c(C(=O)COC(=O)c2ccc([N+](=O)[O-])o2)cc1C` gave ALDH1A1 block 2µM*.
Screening Clc1ncnc2scc(-c3ccccc3)c12 returned HPGD block -9%, ALDH1A1 block 4% and IMPase inh 0.
Screening C/C(CC(=O)Nc1cccc(Cl)c1Cl)=N\NC(=O)c1ccccc1C returned ALDH1A1 block 8.9µM*.
`CCC(CC)C(=O)Nc1ccc([N+](=O)[O-])cn1` gave ALDH1A1 block -2%.
For COc1ccccc1N1C(=O)C2C(c3ccccc3F)NN(C(=O)c3ccc(C)cc3)C2C1=O (stereo not drawn) the results were HPGD block inconclusive and ALDH1A1 block 8%.
CCOc1ccc(-c2nc3c(c(CC)nn3-c3ccccc3)c3cc(OC)c(OC)cc23)cc1 was read as IMPase inh -3.
COC(=O)c1c(F)c(F)c(NCCO)c(F)c1F was read as HPGD block -10%, ALDH1A1 block 9% and IMPase inh 3.
COCC1=C(C(=O)OC)C(c2ccco2)n2ncnc2N1 (stereo not drawn) was read as ALDH1A1 block -6%.
`O=C(C1CCC1)N1CCc2cc(S(=O)(=O)NC3CCCC3)ccc21` gave HPGD block 10µM*, ALDH1A1 block -9% and IMPase inh 5.
Screening COc1ccc(CN(CCC#N)C(=S)NC(=O)c2ccccc2)cc1 returned HPGD block -13%, ALDH1A1 block 25µM* and IMPase inh -16.
Screening CN1CCn2c1nc(N1CCOCC1)nc2=O returned HPGD block -7%, ALDH1A1 block -3% and IMPase inh -9.
For CC(O)CSc1nc2c(c(=O)[nH]c(=O)n2C)n1CC(O)COc1ccccc1 (stereo not drawn) the results were ALDH1A1 block 24µM*.
Screening CC1=CC2=C(OC1N(C)C)c1cccc3cccc(c13)C2=O (stereo not drawn) returned HPGD block -12%, ALDH1A1 block 2.2µM* and IMPase inh inconclusive.
`O=C(c1ccco1)N1CCC2(CCCN(Cc3ccccc3)C2)CC1` gave HPGD block -2% and ALDH1A1 block 28µM*.
Cc1cc2cc(CNC(=O)c3ccc(S(=O)(=O)N4CCCCC4)cc3)ccc2n1C was read as HPGD block -14%, ALDH1A1 block inconclusive and IMPase inh inconclusive.
